Test results reported in PubChem BioAssay (NCATS).
Records with an inconclusive call do not appear. The source made the active and inactive calls. Unless noted, calls come from the whole dose curve; as a rule, active = well fitted curve in the direction sought with a large enough effect; inconclusive = small, poorly fitted or top-dose-only effect, or another doubt; inactive = no such curve, though single readings can be large; an effect the other way counts as inactive or inconclusive.

What was measured:
[1] = biological target: ATP-dependent 6-phosphofructokinase (Trypanosoma brucei brucei) (UniProt O15648); test: qHTS Assay to Find Inhibitors of T. brucei phosphofructokinase: hit validation (AID 492961);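 note: luminescence reports ADP formed as PFK phosphorylates fructose-6-phosphate with ATP; % is set by controls: 0 for no effect and ±100 for the full control effect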
Outline: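 Percent activity derived from corrected luminescence, normalized between 0x and 1x enzyme controls, then fitted to concentration-response curves. Conditions: 1.25 nM PFK, 0.1 mM ATP, 0.5 mM F6P, 45 min RT.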

[2] = biological target: Ubiquitin carboxyl-terminal hydrolase 1 (Homo sapiens) (UniProt O94782); test: Inhibitors of USP1/UAF1: Pilot qHTS (AID 504865);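 note: rhodamine fluorescence freed from ubiquitin-rhodamine substrate followed over time; top concentration of the series differs between compounds; % is set by controls: 0 for no effect and ±100 for the full control effect; nearly all actives have a fitted effect of over 35% in size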
Outline: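 In 50mM HEPES pH 7.8 containing 0.5mM EDTA, 1mM TCEP, 0.1 mg/ml BSA and 0.01% Tween-20, 1nM USP1/UAF1 is exposed to compound for 15 min, then Ub-Rho (150nM final) is added and fluorescence is read over time.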

[3] = biological target: Luciferin 4-monooxygenase (Photinus pyralis) (UniProt P08659); test: Biochemical firefly luciferase enzyme assay for NPC (AID 624030);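 note: purified P. pyralis luciferase at 10 nM with luciferin and ATP substrate; 0% = DMSO and -100% = full luciferase inhibition by PTC124 control; nearly all actives have a fitted effect of over 70% in size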
Outline: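 Counter-screen for direct inhibition of the luciferase enzyme by approved-drug library compounds, run at 10 nM enzyme in 50 mM Tris acetate (final). Luminescence was read within 5 min of enzyme-buffer addition and normalized to PTC124 versus DMSO (0%).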

[4] = S16 Schwann cell viability assay (CellTiter-Glo assay) (AID 624031);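 note: native untransfected S16 rat Schwann cells; cellular ATP luminescence as a viability measure; plate controls were DMSO-treated cells for no effect and cell-free wells for full effect; nearly all actives have a fitted effect of over 70% in size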
Outline: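 Cells were seeded at 500-750 per well in phenol red-free DMEM with 10% FBS and left overnight. Compounds or DMSO were pinned in, incubation ran 24 h at 37 °C/5% CO2, then CellTiter-Glo reagent was added and luminescence measured.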

[5] = S16 Schwann cell PMP22 intronic element firefly luciferase assay (AID 624032);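 note: plate controls were DMSO for no effect and PTC124 positive control mean for full effect; nearly all actives have a fitted effect of over 30% in size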
Outline: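 Rat S16 Schwann cells stably carrying a PMP22 intronic element-driven Fluc reporter were seeded overnight, then exposed to compounds for 24 h at 37 °C. Luminescence was normalized to PTC124 (positive control) and DMSO (0% activity).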

[6] = S16 Schwann cell PMP22 intronic element beta-lactamase assay (AID 624044; calls by dose curve;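 note: 0% = DMSO and -100% = potassium clavulanate positive control; nearly all actives have a fitted effect of over 15% in size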)
Outline: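 Beta-lactamase reporter under a PMP22 intronic regulatory element in stable S16 rat Schwann cells; 24 h compound exposure. 460 nm blue signal normalized between DMSO (0%) and potassium clavulanate, with 535 nm FRET tracking viability; curves classed by r2 and response.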

[7] = system: Zika virus NS2B-NS3 protease; test: Primary screen GU AMC qHTS for Zika virus inhibitors (AID 1347154);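 note: 0% = no-inhibitor control and -100% = no-enzyme control; nearly all actives have a fitted effect of over 70% in size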
Outline: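 Unlinked Zika NS2B hydrophilic domain/NS3 protease domain noncovalent complex (25 nM final) in 10 mM Tris-HCl pH 8.0, 0.01% Tween 20, with AMC peptide substrate. Fluorescence (ex 340, em 450 nm) change over 15 min, room temperature; percent inhibition fitted to 4-parameter Hill equation.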

[8] = Primary qHTS for small molecule stabilizers of the endoplasmic reticulum resident proteome: Secreted ER Calcium Modulated Protein (SERCaMP) assay (AID 1508630); note: % is set by controls: 0 for no effect and ±100 for the full control effect
Outline: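 The SH-SY5Y reporter protocol was run at 3 concentrations up to 38.3 uM (primary) or 11 concentrations (follow-up): 16 h compound, 100 nM thapsigargin for 4 h, then extracellular luciferase luminescence.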

[9] = qHTS profiling for inhibitors of Plasmodium falciparum proliferation (AID 504749);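 note: 0% = DMSO vehicle and full inhibition = artemisinin control; nearly all actives have a fitted effect of over 60% in size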; details: P. falciparum in erythrocytes, SYBR Green DNA, 72 h; at 28.7 µM (top of the series); parasite line A
Outline: (§1)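 Fluorescence of SYBR Green-bound parasite DNA, read at 485/535 nm, served as the growth measure. Infected erythrocytes were cultured with compound 72 h; artemisinin (0.29 uM) and DMSO wells defined the normalization range.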

3D7 = test: as above; details: P. falciparum in erythrocytes, SYBR Green DNA, 72 h; series mostly up to 28.7 µM
Outline: as §1

7G8 = test: as above; details: P. falciparum in erythrocytes, SYBR Green DNA, 72 h; series mostly up to 28.7 µM
Outline: as §1

AA1029 = test: as above; details: P. falciparum in erythrocytes, SYBR Green DNA, 72 h; series mostly up to 28.7 µM
Outline: as §1

AS120 = test: as above; details: P. falciparum in erythrocytes, SYBR Green DNA, 72 h; series mostly up to 28.7 µM
Outline: as §1

ATS189 = test: as above; details: P. falciparum in erythrocytes, SYBR Green DNA, 72 h; series mostly up to 28.7 µM
Outline: as §1

ATS95 = test: as above; details: P. falciparum in erythrocytes, SYBR Green DNA, 72 h; series mostly up to 28.7 µM
Outline: as §1

C2A = test: as above; details: P. falciparum in erythrocytes, SYBR Green DNA, 72 h; series mostly up to 28.7 µM
Outline: as §1

CP185 = test: as above; details: P. falciparum in erythrocytes, SYBR Green DNA, 72 h; series mostly up to 28.7 µM
Outline: as §1

CP191 = test: as above; details: P. falciparum in erythrocytes, SYBR Green DNA, 72 h; series mostly up to 28.7 µM
Outline: as §1

CP192 = test: as above; details: P. falciparum in erythrocytes, SYBR Green DNA, 72 h; series mostly up to 28.7 µM
Outline: as §1

CP194 = test: as above; details: P. falciparum in erythrocytes, SYBR Green DNA, 72 h; series mostly up to 28.7 µM
Outline: as §1

CP201 = test: as above; details: P. falciparum in erythrocytes, SYBR Green DNA, 72 h; series mostly up to 28.7 µM
Outline: as §1

CP203 = test: as above; details: P. falciparum in erythrocytes, SYBR Green DNA, 72 h; series mostly up to 28.7 µM
Outline: as §1

CP211 = test: as above; details: P. falciparum in erythrocytes, SYBR Green DNA, 72 h; series mostly up to 28.7 µM
Outline: as §1

CP215 = test: as above; details: P. falciparum in erythrocytes, SYBR Green DNA, 72 h; series mostly up to 28.7 µM
Outline: as §1

CP217 = test: as above; details: P. falciparum in erythrocytes, SYBR Green DNA, 72 h; series mostly up to 28.7 µM
Outline: as §1

CP237 = test: as above; details: P. falciparum in erythrocytes, SYBR Green DNA, 72 h; series mostly up to 28.7 µM
Outline: as §1

CP238 = test: as above; details: P. falciparum in erythrocytes, SYBR Green DNA, 72 h; series mostly up to 28.7 µM
Outline: as §1

CP247 = test: as above; details: P. falciparum in erythrocytes, SYBR Green DNA, 72 h; series mostly up to 28.7 µM
Outline: as §1

CP250 = test: as above; details: P. falciparum in erythrocytes, SYBR Green DNA, 72 h; series mostly up to 28.7 µM
Outline: as §1

CP252 = test: as above; details: P. falciparum in erythrocytes, SYBR Green DNA, 72 h; series mostly up to 28.7 µM
Outline: as §1

CP256 = test: as above; details: P. falciparum in erythrocytes, SYBR Green DNA, 72 h; series mostly up to 28.7 µM
Outline: as §1

CP260 = test: as above; details: P. falciparum in erythrocytes, SYBR Green DNA, 72 h; series mostly up to 28.7 µM
Outline: as §1

CP262 = test: as above; details: P. falciparum in erythrocytes, SYBR Green DNA, 72 h; series mostly up to 28.7 µM
Outline: as §1

CP265 = test: as above; details: P. falciparum in erythrocytes, SYBR Green DNA, 72 h; series mostly up to 28.7 µM
Outline: as §1

CP266 = test: as above; details: P. falciparum in erythrocytes, SYBR Green DNA, 72 h; series mostly up to 28.7 µM
Outline: as §1

CP268 = test: as above; details: P. falciparum in erythrocytes, SYBR Green DNA, 72 h; series mostly up to 28.7 µM
Outline: as §1

CP269 = test: as above; details: P. falciparum in erythrocytes, SYBR Green DNA, 72 h; series mostly up to 28.7 µM
Outline: as §1

CP286 = test: as above; details: P. falciparum in erythrocytes, SYBR Green DNA, 72 h; series mostly up to 28.7 µM
Outline: as §1

CP291 = test: as above; details: P. falciparum in erythrocytes, SYBR Green DNA, 72 h; series mostly up to 28.7 µM
Outline: as §1

CP297 = test: as above; details: P. falciparum in erythrocytes, SYBR Green DNA, 72 h; series mostly up to 28.7 µM
Outline: as §1

CP305 = test: as above; details: P. falciparum in erythrocytes, SYBR Green DNA, 72 h; series mostly up to 28.7 µM
Outline: as §1

CP315 = test: as above; details: P. falciparum in erythrocytes, SYBR Green DNA, 72 h; series mostly up to 28.7 µM
Outline: as §1

CP325 = test: as above; details: P. falciparum in erythrocytes, SYBR Green DNA, 72 h; series mostly up to 28.7 µM
Outline: as §1

CP329 = test: as above; details: P. falciparum in erythrocytes, SYBR Green DNA, 72 h; series mostly up to 28.7 µM
Outline: as §1

CP335 = test: as above; details: P. falciparum in erythrocytes, SYBR Green DNA, 72 h; series mostly up to 28.7 µM
Outline: as §1

DFO2036 = test: as above; details: P. falciparum in erythrocytes, SYBR Green DNA, 72 h; series mostly up to 28.7 µM
Outline: as §1

DIV14 = test: as above; details: P. falciparum in erythrocytes, SYBR Green DNA, 72 h; series mostly up to 28.7 µM
Outline: as §1

DIV17 = test: as above; details: P. falciparum in erythrocytes, SYBR Green DNA, 72 h; series mostly up to 28.7 µM
Outline: as §1

DIV30 = test: as above; details: P. falciparum in erythrocytes, SYBR Green DNA, 72 h; series mostly up to 28.7 µM
Outline: as §1

Dd2 = test: as above; details: P. falciparum in erythrocytes, SYBR Green DNA, 72 h; series mostly up to 28.7 µM
Outline: as §1

ECU = test: as above; details: P. falciparum in erythrocytes, SYBR Green DNA, 72 h; series mostly up to 28.7 µM
Outline: as §1

FAB9 = test: as above; details: P. falciparum in erythrocytes, SYBR Green DNA, 72 h; series mostly up to 28.7 µM
Outline: as §1

GB4 = test: as above; details: P. falciparum in erythrocytes, SYBR Green DNA, 72 h; series mostly up to 28.7 µM
Outline: as §1

HB3 = test: as above; details: P. falciparum in erythrocytes, SYBR Green DNA, 72 h; series mostly up to 28.7 µM
Outline: as §1

ICS = test: as above; details: P. falciparum in erythrocytes, SYBR Green DNA, 72 h; series mostly up to 28.7 µM
Outline: as §1

JCK = test: as above; details: P. falciparum in erythrocytes, SYBR Green DNA, 72 h; series mostly up to 28.7 µM
Outline: as §1

N140 = test: as above; details: P. falciparum in erythrocytes, SYBR Green DNA, 72 h; series mostly up to 28.7 µM
Outline: as §1

P93_24 = test: as above; details: P. falciparum in erythrocytes, SYBR Green DNA, 72 h; series mostly up to 28.7 µM
Outline: as §1

P94_40 = test: as above; details: P. falciparum in erythrocytes, SYBR Green DNA, 72 h; series mostly up to 28.7 µM
Outline: as §1

PAD = test: as above; details: P. falciparum in erythrocytes, SYBR Green DNA, 72 h; series mostly up to 28.7 µM
Outline: as §1

PC15 = test: as above; details: P. falciparum in erythrocytes, SYBR Green DNA, 72 h; series mostly up to 28.7 µM
Outline: as §1

PC26 = test: as above; details: P. falciparum in erythrocytes, SYBR Green DNA, 72 h; series mostly up to 28.7 µM
Outline: as §1

PC49 = test: as above; details: P. falciparum in erythrocytes, SYBR Green DNA, 72 h; series mostly up to 28.7 µM
Outline: as §1

SC27B = test: as above; details: P. falciparum in erythrocytes, SYBR Green DNA, 72 h; series mostly up to 28.7 µM
Outline: as §1

TAB109 = test: as above; details: P. falciparum in erythrocytes, SYBR Green DNA, 72 h; series mostly up to 28.7 µM
Outline: as §1

TAB113 = test: as above; details: P. falciparum in erythrocytes, SYBR Green DNA, 72 h; series mostly up to 28.7 µM
Outline: as §1

TAB165 = test: as above; details: P. falciparum in erythrocytes, SYBR Green DNA, 72 h; series mostly up to 28.7 µM
Outline: as §1

Chain of Ubiquitin carboxyl-terminal hydrolase 1 (Homo sapiens) (O94782 whole entry, looked up): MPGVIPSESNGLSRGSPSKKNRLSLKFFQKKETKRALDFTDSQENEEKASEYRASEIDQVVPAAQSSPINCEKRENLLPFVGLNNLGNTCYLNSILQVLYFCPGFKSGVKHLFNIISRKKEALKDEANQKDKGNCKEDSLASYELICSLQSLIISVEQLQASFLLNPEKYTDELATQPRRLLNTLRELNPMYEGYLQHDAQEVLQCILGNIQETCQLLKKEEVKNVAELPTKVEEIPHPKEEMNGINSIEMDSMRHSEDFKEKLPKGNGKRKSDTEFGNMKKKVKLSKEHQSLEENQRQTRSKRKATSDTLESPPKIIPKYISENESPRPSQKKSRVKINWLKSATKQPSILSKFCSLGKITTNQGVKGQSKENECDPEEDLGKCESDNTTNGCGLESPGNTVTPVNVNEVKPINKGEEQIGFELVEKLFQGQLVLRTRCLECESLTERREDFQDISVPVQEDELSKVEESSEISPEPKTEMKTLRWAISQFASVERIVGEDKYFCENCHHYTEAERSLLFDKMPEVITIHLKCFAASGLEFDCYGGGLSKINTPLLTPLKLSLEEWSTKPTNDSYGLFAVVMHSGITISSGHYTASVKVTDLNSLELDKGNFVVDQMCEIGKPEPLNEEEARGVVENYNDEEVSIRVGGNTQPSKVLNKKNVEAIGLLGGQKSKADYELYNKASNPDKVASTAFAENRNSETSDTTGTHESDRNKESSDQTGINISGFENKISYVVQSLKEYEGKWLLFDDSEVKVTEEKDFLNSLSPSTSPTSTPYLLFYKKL
Chain of Luciferin 4-monooxygenase (Photinus pyralis) (P08659 whole entry, looked up): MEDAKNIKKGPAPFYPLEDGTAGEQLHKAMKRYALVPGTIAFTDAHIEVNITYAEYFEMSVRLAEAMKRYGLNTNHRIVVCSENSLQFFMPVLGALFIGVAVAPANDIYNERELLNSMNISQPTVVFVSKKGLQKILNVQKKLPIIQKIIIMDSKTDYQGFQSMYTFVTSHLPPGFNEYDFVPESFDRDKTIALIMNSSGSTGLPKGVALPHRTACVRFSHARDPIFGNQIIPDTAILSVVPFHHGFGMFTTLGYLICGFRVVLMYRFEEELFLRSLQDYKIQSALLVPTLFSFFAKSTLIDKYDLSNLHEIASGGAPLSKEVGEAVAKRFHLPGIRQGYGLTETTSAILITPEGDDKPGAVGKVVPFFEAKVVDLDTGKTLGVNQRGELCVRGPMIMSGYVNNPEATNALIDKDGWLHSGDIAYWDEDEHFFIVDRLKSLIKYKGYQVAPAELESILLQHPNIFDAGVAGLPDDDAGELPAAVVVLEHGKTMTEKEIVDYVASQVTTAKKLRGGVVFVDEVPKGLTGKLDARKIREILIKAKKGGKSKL
Chain of ATP-dependent 6-phosphofructokinase (Trypanosoma brucei brucei) (O15648 whole entry, looked up): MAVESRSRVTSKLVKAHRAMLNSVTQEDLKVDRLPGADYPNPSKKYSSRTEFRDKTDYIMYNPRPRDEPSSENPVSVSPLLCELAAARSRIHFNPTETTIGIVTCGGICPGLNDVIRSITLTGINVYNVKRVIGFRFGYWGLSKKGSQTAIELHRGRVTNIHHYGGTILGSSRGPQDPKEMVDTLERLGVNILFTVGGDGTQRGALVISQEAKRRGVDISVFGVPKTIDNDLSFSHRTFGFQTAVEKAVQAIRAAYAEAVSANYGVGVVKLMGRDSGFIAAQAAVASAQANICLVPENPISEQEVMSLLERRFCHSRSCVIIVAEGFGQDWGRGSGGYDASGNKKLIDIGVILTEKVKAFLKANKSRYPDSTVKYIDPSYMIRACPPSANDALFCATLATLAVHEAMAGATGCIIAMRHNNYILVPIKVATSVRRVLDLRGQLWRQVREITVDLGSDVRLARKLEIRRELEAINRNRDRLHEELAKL

CC(=O)[C@H]1CC[C@H]2C3CC=C4C[C@@H](O)CC[C@]4(C)C3CC[C@]12C (some centres not stated)
inactive: outcome [1] | Potency [2] | Potency [3] | outcome [4] | Potency [5] | Potency [6] | Potency [7] | Potency [8] | activity, negative = inhibition [9] -13% | Potency (3D7) | Potency (7G8) | Potency (AA1029) | Potency (AS120) | Potency (ATS189) | Potency (ATS95) | Potency (C2A) | Potency (CP185) | Potency (CP191) | Potency (CP192) | Potency (CP194) | Potency (CP201) | Potency (CP203) | Potency (CP211) | Potency (CP215) | Potency (CP217) | Potency (CP237) | Potency (CP238) | Potency (CP247) | Potency (CP250) | Potency (CP252) | Potency (CP256) | Potency (CP260) | Potency (CP262) | Potency (CP265) | Potency (CP266) | Potency (CP268) | Potency (CP269) | Potency (CP286) | Potency (CP291) | Potency (CP297) | Potency (CP305) | Potency (CP315) | Potency (CP325) | Potency (CP329) | Potency (CP335) | Potency (DFO2036) | Potency (DIV14) | Potency (DIV17) | Potency (DIV30) | Potency (Dd2) | Potency (ECU) | Potency (FAB9) | Potency (GB4) | Potency (HB3) | Potency (ICS) | Potency (JCK) | Potency (N140) | Potency (P93_24) | Potency (P94_40) | Potency (PAD) | Potency (PC15) | Potency (PC26) | Potency (PC49) | Potency (SC27B) | Potency (TAB109) | Potency (TAB113) | Potency (TAB165)
